5 compounds from PubChem BioAssay can be followed below.

A short description of assay [1]: small molecules captured by biotinylated probe aFSTL3 – biochemical, small-molecule microarray, fluorescence 635/667, stem cell growth factor project, primary screen (AID 1064).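 Also: measures binding of the biotinylated anti-FSTL3 antibody to printed compounds.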 The settings on record: higher = more signal.
A short description of assay [2]: binders from COS7 lysate, DM2A8 probe, primary screen, torsin A project, cell lysate, small-molecule microarray, fluorescence 635/667 (AID 1065). The settings on record: higher = more signal, COS7 lysate expressing mutant human TOR1A.
Assay [3] is described as follows: small molecules captured by biotinylated probe aFGF2 – biochemical, small-molecule microarray, fluorescence 635/667, stem cell growth factor project, primary screen (AID 1067).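 Also: measures binding of biotinylated aFGF2 protein to printed compounds on slides; z-score merges feature fluorescence and signal-to-noise across triplicate slides.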 As to conditions: higher = more signal.
Assay [4] is described as follows: small molecules captured by biotinylated probe aFGF10 – biochemical, small-molecule microarray, fluorescence 635/667, stem cell growth factor project, primary screen (AID 1071).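 Also: score merges 667 nm spot intensity and signal to noise from triplicate slides.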 As to conditions: higher = more signal.
Assay [5] deals with Neurogenic locus notch homolog protein 2 (Homo sapiens) (UniProt Q04721). Description: small molecules binding Notch2 protein – biochemical, small-molecule microarray, 635 nm fluorescence, stem cell growth factors, primary screen (AID 1073). The settings on record: higher = more signal.
Assay [6] concerns the target Pro-neuregulin-1, membrane-bound isoform (Homo sapiens) (UniProt Q02297). Description: small molecules binding neuregulin-1 protein – biochemical, small-molecule microarray, fluorescence 635/667, psychiatric disease protein project, primary screen (AID 1075).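 Also: score combines 667 nm spot fluorescence with signal to noise.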 The settings on record: NRG1 binding, 635 nm fluorescence, higher = more signal.
The test system of assay [7] is Neuregulin-1 EGF-like domain. The assay is described as follows: small molecules binding NRG1 EGF domain – biochemical, small-molecule microarray, 635 nm fluorescence, primary screen (AID 1081).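 Also: binding of the protein to compounds printed on small-molecule microarray slides.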 The settings on record: higher = more signal.
A short description of assay [8]: FRG1 expression reporter modulators in myotubes – cell-based, C2C12 myotubes, firefly/Renilla luciferase, luminescence, FRG1 inhibition for FSHD, primary screen (AID 1084). As to conditions: FRG1 promoter luciferase, higher = more signal, called active from +8 up or from −8 down.
Assay [9] in a line: small molecules captured by biotinylated probe aFST – biochemical, small-molecule microarray, fluorescence 635/667, stem cell growth factor project, primary screen (AID 1086).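 Also: score merges 667 nm fluorescence with signal-to-noise of each printed compound spot.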 As to conditions: higher = more signal.
Assay [10] is described as follows: binders of probe aHhip on microarray, primary screen, stem cell growth factor project, biochemical, small-molecule microarray, fluorescence 635/667 (AID 1087).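 Also: score merges spot fluorescence at 667nm with spot signal to noise ratio.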 As to conditions: higher = more signal.
Assay [11] relates to PRMT1 (protein arginine N-methyltransferase 1). Description: small molecules binding arginine methyltransferase PRMT1 – biochemical, small-molecule microarray, 635 nm fluorescence, primary screen (AID 1088).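 Also: binding of Prmt1 protein to compounds spotted on small-molecule microarray slides.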 The settings on record: higher = more signal.
Assay [12] is described as follows: growth effects on S. cerevisiae YJM789 – YJM789 clinical isolate, OD600, 24 h, basal, primary screen (AID 1089).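 Also: growth of clinical yeast isolate S. cerevisiae YJM 789 seeded 1000 cells per well; test concentration not given here.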 As to conditions: higher = more signal, called active from +8 up or from −8 down.
Assay [13] is described as follows: S. pombe growth modifiers, basal conditions – strain 972, OD600, 24 h, no modulator, primary screen (AID 1090).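 Also: basal condition with compound alone and no growth modifier present; test concentration not given here.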 As to conditions: S. pombe 972 growth, higher = more signal, called active from +8 up or from −8 down.
Assay [14] is described as follows: budding yeast growth modifiers under rapamycin – strain BY4716, OD600, 96 h, primary screen (AID 1091). Also: test concentration not given here. As to conditions: S. cerevisiae BY4716 + rapamycin, higher = more signal, called active from +8 up or from −8 down.
Assay [15] addresses Torsin-1A-interacting protein 2 (Homo sapiens) (UniProt Q8NFQ8). Description: small molecules binding lysate-expressed LULL1 – cell lysate, human LULL1 lysate, 635/667 nm fluorescence, primary screen (AID 1092).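 Also: probe is lysate of COS7 cells overexpressing human LULL1; score merges per-feature 667 nm fluorescence with signal-to-noise.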 The settings on record: small-molecule microarray, hLULL1 lysate binding, 635 nm fluorescence; higher = more signal.
Assay [16] is described as follows: optical density change of DRC41 E. coli – strain DRC41, OD650, 24 h, E. coli filamentation project, primary screen (AID 1093).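 Also: MC1000 strain lacking acrAB efflux and sulA so SOS filamentation is blocked; test concentration not given here.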 The settings on record: E. coli DRC41 growth, higher = more signal, called active from +8 up or from −8 down.
A short description of assay [17]: probe aLefty2 binding to arrayed compounds – biochemical, biotinylated probe, 635/667 nm fluorescence, primary screen (AID 1094).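 Also: score merges spot fluorescence near 667 nm with spot signal-to-noise ratio.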 As to conditions: small-molecule microarray, higher = more signal.
In assay [18] the test system is Noggin (protein binding on small-molecule microarray). The assay is described as follows: small molecules binding Noggin protein – biochemical, 635/667 nm fluorescence, primary screen (AID 1095).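 Also: score merges 667 nm feature fluorescence with signal to noise over triplicate slides.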 As to conditions: 635 nm fluorescence, higher = more signal.
Assay [19] has as its target Neurogenic locus notch homolog protein 3 (Homo sapiens) (UniProt Q9UM47). The assay is described as follows: small molecules binding NOTCH3 protein – biochemical, 635/667 nm fluorescence, primary screen (AID 1096). As to conditions: small-molecule microarray, 635 nm fluorescence, higher = more signal.
Assay [20] is described as follows: probe aEGFR binding to arrayed compounds – biochemical, biotinylated probe, 635/667 nm fluorescence, primary screen (AID 1097).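 Also: probe is a biotinylated anti-EGFR antibody binding compounds printed on slides; score combines fluorescence near 667 nm and signal to noise of each spot.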 As to conditions: small-molecule microarray, higher = more signal.

The source made the active and inactive calls.

Sequence of Torsin-1A-interacting protein 2 (Homo sapiens) (Q8NFQ8 whole entry, looked up): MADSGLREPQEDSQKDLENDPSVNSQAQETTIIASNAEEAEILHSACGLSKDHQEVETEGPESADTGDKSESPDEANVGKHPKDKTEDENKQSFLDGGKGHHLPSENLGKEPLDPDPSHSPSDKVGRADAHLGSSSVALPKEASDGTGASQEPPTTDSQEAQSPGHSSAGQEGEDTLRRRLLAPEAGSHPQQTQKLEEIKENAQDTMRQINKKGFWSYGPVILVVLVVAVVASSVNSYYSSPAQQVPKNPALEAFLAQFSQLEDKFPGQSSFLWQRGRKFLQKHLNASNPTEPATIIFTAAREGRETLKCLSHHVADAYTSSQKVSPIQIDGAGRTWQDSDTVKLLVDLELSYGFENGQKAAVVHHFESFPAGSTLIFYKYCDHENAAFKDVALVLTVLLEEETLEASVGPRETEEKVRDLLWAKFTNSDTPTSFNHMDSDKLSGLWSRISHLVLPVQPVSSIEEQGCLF
Sequence of Neurogenic locus notch homolog protein 3 (Homo sapiens) (Q9UM47 whole entry, looked up): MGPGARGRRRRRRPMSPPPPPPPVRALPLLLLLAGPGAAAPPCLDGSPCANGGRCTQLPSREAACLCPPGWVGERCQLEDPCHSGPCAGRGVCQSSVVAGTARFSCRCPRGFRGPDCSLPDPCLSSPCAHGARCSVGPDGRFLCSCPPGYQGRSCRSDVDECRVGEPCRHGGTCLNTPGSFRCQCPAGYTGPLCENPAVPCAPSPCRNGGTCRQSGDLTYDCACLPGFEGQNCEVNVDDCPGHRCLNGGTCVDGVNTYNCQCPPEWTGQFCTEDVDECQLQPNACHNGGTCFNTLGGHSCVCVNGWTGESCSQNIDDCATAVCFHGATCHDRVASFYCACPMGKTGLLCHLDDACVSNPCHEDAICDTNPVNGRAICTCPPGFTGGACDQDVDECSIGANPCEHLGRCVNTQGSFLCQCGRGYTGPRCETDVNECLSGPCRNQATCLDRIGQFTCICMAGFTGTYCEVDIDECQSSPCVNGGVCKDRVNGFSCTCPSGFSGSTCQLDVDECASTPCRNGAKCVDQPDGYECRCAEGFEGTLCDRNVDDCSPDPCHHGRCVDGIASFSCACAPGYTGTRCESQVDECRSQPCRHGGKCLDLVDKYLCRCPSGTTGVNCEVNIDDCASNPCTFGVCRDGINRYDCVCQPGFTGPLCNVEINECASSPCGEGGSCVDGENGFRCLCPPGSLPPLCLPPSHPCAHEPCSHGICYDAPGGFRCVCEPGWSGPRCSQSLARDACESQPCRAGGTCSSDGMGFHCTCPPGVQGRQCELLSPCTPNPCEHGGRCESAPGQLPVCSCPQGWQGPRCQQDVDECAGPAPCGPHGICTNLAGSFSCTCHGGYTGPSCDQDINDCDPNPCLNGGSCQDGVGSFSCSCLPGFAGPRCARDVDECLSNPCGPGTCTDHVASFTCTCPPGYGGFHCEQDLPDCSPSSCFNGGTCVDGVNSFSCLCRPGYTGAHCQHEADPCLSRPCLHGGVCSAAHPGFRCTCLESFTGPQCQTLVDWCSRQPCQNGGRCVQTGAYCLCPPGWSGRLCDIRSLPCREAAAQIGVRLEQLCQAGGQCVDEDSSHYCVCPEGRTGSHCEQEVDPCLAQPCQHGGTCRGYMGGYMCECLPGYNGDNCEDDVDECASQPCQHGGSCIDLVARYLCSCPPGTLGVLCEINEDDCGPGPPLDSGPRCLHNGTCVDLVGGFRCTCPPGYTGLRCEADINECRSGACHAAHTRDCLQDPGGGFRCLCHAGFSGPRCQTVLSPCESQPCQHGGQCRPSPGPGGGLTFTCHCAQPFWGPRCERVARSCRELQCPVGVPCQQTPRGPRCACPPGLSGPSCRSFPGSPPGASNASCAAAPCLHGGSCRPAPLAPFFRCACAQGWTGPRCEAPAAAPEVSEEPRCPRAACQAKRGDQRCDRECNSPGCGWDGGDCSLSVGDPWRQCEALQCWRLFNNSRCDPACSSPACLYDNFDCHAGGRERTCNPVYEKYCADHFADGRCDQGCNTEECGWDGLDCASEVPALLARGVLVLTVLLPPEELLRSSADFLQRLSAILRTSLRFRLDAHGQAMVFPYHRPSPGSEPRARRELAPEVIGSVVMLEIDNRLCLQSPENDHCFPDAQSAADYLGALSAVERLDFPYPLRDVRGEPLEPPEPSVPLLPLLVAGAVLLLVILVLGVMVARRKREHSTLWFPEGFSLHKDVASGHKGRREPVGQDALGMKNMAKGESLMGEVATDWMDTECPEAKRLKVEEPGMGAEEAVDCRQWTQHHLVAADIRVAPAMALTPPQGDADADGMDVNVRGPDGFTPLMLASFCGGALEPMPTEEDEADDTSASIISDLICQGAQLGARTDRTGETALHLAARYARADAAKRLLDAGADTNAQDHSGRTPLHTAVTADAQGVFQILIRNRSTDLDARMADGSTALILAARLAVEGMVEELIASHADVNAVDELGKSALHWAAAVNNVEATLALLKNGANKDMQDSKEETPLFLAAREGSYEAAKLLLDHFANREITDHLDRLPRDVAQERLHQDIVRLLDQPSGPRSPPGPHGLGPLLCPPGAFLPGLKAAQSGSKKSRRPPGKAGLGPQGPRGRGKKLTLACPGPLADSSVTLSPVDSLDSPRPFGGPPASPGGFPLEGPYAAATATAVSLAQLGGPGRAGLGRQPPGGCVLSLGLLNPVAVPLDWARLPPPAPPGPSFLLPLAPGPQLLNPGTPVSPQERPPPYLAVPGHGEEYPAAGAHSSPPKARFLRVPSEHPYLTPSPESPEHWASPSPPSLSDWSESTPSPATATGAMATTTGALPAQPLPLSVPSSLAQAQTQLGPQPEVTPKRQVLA
Sequence of Pro-neuregulin-1, membrane-bound isoform (Homo sapiens) (Q02297 whole entry, looked up, the tested form may be a part, canonical isoform): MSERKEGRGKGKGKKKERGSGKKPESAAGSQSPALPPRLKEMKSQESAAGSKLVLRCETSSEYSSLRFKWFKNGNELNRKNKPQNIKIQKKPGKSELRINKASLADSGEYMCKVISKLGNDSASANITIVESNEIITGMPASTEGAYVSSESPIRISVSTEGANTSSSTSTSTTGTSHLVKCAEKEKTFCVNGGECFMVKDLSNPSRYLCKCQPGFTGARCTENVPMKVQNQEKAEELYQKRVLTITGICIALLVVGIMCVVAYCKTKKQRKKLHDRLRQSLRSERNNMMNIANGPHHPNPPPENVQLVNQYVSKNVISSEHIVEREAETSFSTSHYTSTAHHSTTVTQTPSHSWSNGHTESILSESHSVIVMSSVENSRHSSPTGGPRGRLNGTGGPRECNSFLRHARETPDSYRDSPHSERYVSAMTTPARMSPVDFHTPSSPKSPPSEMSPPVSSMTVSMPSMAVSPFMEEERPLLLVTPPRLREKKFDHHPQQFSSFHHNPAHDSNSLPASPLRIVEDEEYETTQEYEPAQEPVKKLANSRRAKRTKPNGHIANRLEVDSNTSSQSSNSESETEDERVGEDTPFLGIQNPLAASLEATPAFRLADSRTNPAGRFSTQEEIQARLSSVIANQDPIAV

For the compound `COc1ccc([Si](C)(C)[C@H]2[C@H](CC(=O)N3CCC[C@H]3CO)O[C@@]3(C(=O)N(Cc4ccc(N5CCC5=O)cc4)c4ccccc43)[C@@H]2C)cc1`, the composite z-score is -0.589 in assay [1]; 0.429 in assay [2]; -0.0276 in [3]; 0.299 in assay [4]; 0.549 in assay [5]; 0.454 in assay [6]. Besides, the composite z-score in assay [7] is 1.1; in assay [9], 0.485; in assay [10], -0.215; in [11], 1.54; in [15], 2.42; in [17] it was -0.197. The values for the composite z-score in [18], in [19] and in assay [20] were 1.65, 1.07 and -0.0578, respectively. The z-score is -4.59 (inactive) in assay [8]; -0.647 (inactive) in [12]; -1.59 (inactive) in assay [13]; -1.31 (inactive) in assay [14]; 0.13 (inactive) in [16].
On to `O=C1O[C@H](c2ccccc2)[C@H](c2ccccc2)N2[C@H]1[C@@H](C(=O)N1CCCCCCC1)[C@]1(C(=O)Nc3ccc(C#CC4(O)CCCCCC4)cc31)[C@H]2c1ccccc1OCCO`, for which the composite z-score in [1] worked out at 4; in [2], 2.61; in assay [3], 0.935; in [4], 1.46; in assay [5], 1.83; in assay [6], 2.5. For the same compound, the composite z-score in [7] came to 1.33; in assay [9], 3.82; in assay [10] it was 1.9; in assay [11] it was 1.54; in assay [15], 5.1; in assay [17] it was 1.91. In addition, the composite z-score stood at 2.38 in assay [18], 1.03 in assay [19] and 1.51 in [20]. In addition, the z-score in [8] is -1.5 (inactive); in assay [12], 1.56 (inactive); in [13], 0.462 (inactive); in assay [14], 3.41 (inactive); in assay [16] it was 1.04 (inactive).
With `COc1cc2c(cc1O)C(c1ccc(CN3CCCC3)cc1)N(C)CC2` (stereo not given), the composite z-score in assay [1] is -1.13; in [2], -0.77; in [3] it was -0.148; in assay [4], 0.0711; in [5], -0.101; in [6] it was 2.19. The composite z-score in assay [7] was 1.07; in [9] it was -0.382; in assay [10] it was -0.81; in [11], -1.16; in assay [15], 0.54; in assay [17], -0.316. The figures for the composite z-score in [18], in assay [19] and in [20] were -0.814, -0.579 and -0.191, respectively. Moreover, the z-score is -0.426 (inactive) in [8]; 0.526 (inactive) in assay [12]; -0.262 (inactive) in assay [13]; 0.539 (inactive) in [14]; 0.774 (inactive) in [16].
As to `COC(=O)C1=CC(CCCO)=CC(c2ccc(CN3CCCC3)cc2)N(Cc2cc3c(cc2Br)OCO3)C=C1C(=O)OC` (stereo not given), the composite z-score in assay [1] was determined as 0.942; in assay [2], 1.66; in [3], 0.19; in assay [4], 1.26; in assay [5] it was 1.61; in assay [6], 2.4. Moreover, the composite z-score in assay [7] came to 1.18; in [9] it was 1.97; in assay [10], 0.0605; in assay [11], 1.57; in [15], 3.5; in [17] it was 0.639. The results for the composite z-score in assay [18], in assay [19] and in assay [20] were 0.719, 1.01 and 0.481, respectively. Further, the z-score is 0.046 (inactive) in assay [8]; -0.622 (inactive) in assay [12]; -1.23 (inactive) in assay [13]; -0.371 (inactive) in assay [14]; -0.327 (inactive) in [16].
As for `C=C(COC)/C(=C/C[C@@H](OC(C)=O)c1ccc(CO)o1)c1cc(C(=O)OC)ccc1OC`, the composite z-score is -0.22 in assay [1]; 0.707 in [2]; -0.111 in assay [3]; 0.851 in [4]; -0.378 in assay [5]; 1.46 in assay [6]. Moreover, the composite z-score in assay [7] is 1.3; in assay [9], -0.179; in assay [10], -0.0994; in assay [11], 1.02; in [15] it was 1.81; in [17] it was -0.166. The figures for the composite z-score in assay [18], in assay [19] and in [20] were 1.07, 0.711 and -0.0828, respectively. Also, the z-score in assay [8] is 0.435 (inactive); in assay [12], 0.932 (inactive); in [13], 0.369 (inactive); in assay [14] it was 0.264 (inactive); in [16], 0.0184 (inactive).
